# About 7,900 targets were measured; listed, in parts, are those with a hit and a random draw of the rest. About 0.6% of all pairs of compound and target were hits. A number with no mark means an inactive call.
# Key:
# Experiment in all cases: log2 fold change, soluble protein after heating vs DMSO (PISA); higher = thermal stabilisation; K562 cells, 10 uM, 30 min; active = over 0.2 and 3.5 SD of the protein, either way, in both replicates (recomputed)
# [1] = compound: CC[C@@H]1C(=O)N(C)c2cnc(Nc3ccc(C(=O)NC4CCN(C)CC4)cc3OC)nc2N1C1CCCC1
# In short: (§1)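 Quantification of soluble protein used TMTpro 16plex LC-MS/MS, with channel sums equalised. Samples were the supernatant after 21,000xg for 90 min of pooled aliquots from K562 cells (2×10^6 cells/mL) treated with 10 μM compound for 30 min, heated for 3 min over 48°C-58°C, and extracted in PBS with 0.5% NP-40 at 4°C. Values, from duplicates, describe thermal stability against control samples on a log2 fold-change scale.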
# volasertib = compound: CC[C@@H]1C(=O)N(C)c2cnc(Nc3ccc(C(=O)N[C@H]4CC[C@H](N5CCN(CC6CC6)CC5)CC4)cc3OC)nc2N1C(C)C [volasertib]
# In short: as §1
# [2] = compound: CC[C@H](C)N1C=C(C2=C(C=C(C=C21)C3=CN=C(C=C3)N4CCNCC4)C(=O)NCC5=C(C=C(NC5=O)C)C)C
# In short: as §1
# epoxomicin = compound: CC[C@H](C)[C@@H](C(=O)N[C@@H]([C@@H](C)O)C(=O)N[C@@H](CC(C)C)C(=O)[C@]1(CO1)C)NC(=O)[C@H]([C@@H](C)CC)N(C)C(=O)C [epoxomicin]
# In short: as §1
# [3] = compound: CCn1c(C(=O)N(C2CC2)C2CC2)cc2c3c(ncn3C)c(Nc3cc(C)n(C)n3)nc21
# In short: as §1
# [4] = compound: CCn1cc(-c2ccnc3[nH]c(-c4cccc(CN(C)C)c4)cc23)c(-c2ccc(NC(=O)N(C)C)cc2)n1
# In short: as §1
# [5] = compound: CN(C)CC(=O)Nc1ccc2[nH]c(=O)c3ccccc3c2c1
# In short: as §1
# rosiglitazone = compound: CN(CCOC1=CC=C(C=C1)C[C@H]2C(=O)NC(=O)S2)C3=CC=CC=N3 (racemic) [rosiglitazone]
# In short: as §1
# [6] = compound: CN1C2=C(C3=C1C(=O)N(N=C3)CC4=CC(=CC=C4)N)SC(=C2)S(=O)C
# In short: as §1
# [7] = compound: CN1CCC(CNc2ccc3ncc(-c4cccc(OC(F)(F)F)c4)n3n2)CC1
# In short: as §1
# saracatinib = compound: CN1CCN(CCOc2cc(OC3CCOCC3)c3c(Nc4c(Cl)ccc5c4OCO5)ncnc3c2)CC1 [saracatinib]
# In short: as §1
# sotrastaurin = compound: CN1CCN(c2nc(C3=C(c4c[nH]c5ccccc45)C(=O)NC3=O)c3ccccc3n2)CC1 [sotrastaurin]
# In short: as §1
# alvocidib = compound: CN1CC[C@H](c2c(O)cc(O)c3c(=O)cc(-c4ccccc4Cl)oc23)[C@H](O)C1 [alvocidib]
# In short: as §1
# Tubastatin A = compound: CN1CCc2c(c3ccccc3n2Cc2ccc(C(=O)NO)cc2)C1 [Tubastatin A]
# In short: as §1
# [8] = compound: CNC(=O)C1=CC=CC=C1NC2=NC(=NC=C2Cl)NC3=C(C=C(C=C3)N4CCOCC4)OC
# In short: as §1
# defactinib = compound: CNC(=O)c1ccc(Nc2ncc(C(F)(F)F)c(NCc3nccnc3N(C)S(C)(=O)=O)n2)cc1 [defactinib]
# In short: as §1
# rucaparib = compound: CNCc1ccc(-c2[nH]c3cc(F)cc4c3c2CCNC4=O)cc1 [rucaparib]
# In short: as §1
# [9] = compound: CNc1nc(-c2ccc3c(N)n[nH]c3c2)cc(N2C[C@@H](C(=O)NC3CCCCC3)CC[C@H]2C)n1
# In short: as §1
# encorafenib = compound: COC(=O)N[C@@H](C)CNc1nccc(-c2cn(C(C)C)nc2-c2cc(Cl)cc(NS(C)(=O)=O)c2F)n1 [encorafenib]
# In short: as §1
# [10] = compound: COC(=O)[C@H](CCSC)NC(=O)C1=C(C=C(C=C1)NC[C@H](CS)N)C2=CC=CC=C2
# In short: as §1
# UniProt Q5TFE4, sequence (Q5TFE4 whole entry, looked up): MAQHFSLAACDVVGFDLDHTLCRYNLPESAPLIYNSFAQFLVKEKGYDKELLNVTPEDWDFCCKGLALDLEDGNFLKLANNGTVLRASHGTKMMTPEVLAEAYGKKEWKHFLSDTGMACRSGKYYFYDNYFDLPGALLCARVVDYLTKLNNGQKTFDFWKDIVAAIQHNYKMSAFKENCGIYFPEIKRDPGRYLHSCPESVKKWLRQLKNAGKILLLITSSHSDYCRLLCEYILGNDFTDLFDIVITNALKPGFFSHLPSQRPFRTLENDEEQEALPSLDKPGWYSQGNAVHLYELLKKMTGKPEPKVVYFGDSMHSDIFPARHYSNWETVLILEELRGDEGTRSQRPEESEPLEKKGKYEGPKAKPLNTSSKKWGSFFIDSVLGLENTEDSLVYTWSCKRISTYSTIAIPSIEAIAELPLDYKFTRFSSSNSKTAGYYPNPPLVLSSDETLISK
# UniProt Q9BV86, sequence (Q9BV86 whole entry, looked up): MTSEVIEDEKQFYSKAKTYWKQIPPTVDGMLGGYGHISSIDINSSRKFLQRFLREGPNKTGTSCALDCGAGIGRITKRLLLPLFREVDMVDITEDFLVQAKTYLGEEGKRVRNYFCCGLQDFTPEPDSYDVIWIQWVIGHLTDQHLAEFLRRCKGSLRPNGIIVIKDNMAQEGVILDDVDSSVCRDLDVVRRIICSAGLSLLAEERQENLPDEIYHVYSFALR
# UniProt P30419, sequence (P30419 whole entry, looked up): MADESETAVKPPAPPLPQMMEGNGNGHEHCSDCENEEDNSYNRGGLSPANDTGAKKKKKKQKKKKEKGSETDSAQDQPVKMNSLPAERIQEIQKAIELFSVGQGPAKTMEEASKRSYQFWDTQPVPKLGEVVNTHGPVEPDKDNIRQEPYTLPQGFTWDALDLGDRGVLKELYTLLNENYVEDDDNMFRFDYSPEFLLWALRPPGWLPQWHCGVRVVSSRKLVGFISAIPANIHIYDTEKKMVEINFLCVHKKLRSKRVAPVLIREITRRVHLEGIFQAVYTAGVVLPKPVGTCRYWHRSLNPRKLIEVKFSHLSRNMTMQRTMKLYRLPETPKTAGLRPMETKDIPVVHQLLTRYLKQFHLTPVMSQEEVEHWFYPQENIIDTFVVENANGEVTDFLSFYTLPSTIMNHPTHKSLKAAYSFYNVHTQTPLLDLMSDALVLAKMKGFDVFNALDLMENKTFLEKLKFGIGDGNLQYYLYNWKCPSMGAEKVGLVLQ
# UniProt Q9BSU3, sequence (Q9BSU3 whole entry, looked up): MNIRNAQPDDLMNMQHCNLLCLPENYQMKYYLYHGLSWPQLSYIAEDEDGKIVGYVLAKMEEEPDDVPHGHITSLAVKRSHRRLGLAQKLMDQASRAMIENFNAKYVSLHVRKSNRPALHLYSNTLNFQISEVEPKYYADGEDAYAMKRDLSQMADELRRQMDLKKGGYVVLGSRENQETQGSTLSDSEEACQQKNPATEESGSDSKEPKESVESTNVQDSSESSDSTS
# UniProt Q96I59, sequence (Q96I59 whole entry, looked up): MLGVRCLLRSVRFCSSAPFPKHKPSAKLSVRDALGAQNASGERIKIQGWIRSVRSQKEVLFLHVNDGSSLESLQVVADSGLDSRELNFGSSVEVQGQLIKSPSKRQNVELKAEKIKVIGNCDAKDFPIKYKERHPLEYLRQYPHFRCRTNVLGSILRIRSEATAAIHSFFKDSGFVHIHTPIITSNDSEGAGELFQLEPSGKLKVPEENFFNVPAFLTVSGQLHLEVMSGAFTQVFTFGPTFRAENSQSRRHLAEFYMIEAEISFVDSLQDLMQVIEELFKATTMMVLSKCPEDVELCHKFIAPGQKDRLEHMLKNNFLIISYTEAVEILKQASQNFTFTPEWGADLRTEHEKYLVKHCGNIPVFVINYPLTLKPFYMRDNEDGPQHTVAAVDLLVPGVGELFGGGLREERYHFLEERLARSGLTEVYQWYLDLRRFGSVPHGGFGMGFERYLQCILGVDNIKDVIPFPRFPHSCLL
# UniProt O14950, sequence (O14950 whole entry, looked up): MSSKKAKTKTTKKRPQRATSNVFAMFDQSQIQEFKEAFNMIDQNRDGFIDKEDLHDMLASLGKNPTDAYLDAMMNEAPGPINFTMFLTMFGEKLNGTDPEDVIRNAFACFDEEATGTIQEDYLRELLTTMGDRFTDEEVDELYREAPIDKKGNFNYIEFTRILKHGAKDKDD
# UniProt O15460, sequence (O15460 whole entry, looked up): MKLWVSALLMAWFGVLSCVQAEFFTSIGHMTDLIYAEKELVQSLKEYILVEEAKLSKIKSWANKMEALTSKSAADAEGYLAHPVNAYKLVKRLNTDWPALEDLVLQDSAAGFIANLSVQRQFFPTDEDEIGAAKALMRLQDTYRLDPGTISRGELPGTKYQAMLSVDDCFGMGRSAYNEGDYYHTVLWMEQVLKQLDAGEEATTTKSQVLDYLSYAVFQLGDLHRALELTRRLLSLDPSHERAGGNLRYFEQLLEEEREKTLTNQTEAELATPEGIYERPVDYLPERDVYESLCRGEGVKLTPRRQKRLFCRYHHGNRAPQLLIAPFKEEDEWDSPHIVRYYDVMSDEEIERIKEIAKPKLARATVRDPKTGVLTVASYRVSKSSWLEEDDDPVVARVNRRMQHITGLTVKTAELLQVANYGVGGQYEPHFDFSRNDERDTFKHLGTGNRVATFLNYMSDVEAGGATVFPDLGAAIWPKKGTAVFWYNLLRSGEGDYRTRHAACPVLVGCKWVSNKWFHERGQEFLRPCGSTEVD
# UniProt P53370, sequence (P53370 whole entry, looked up): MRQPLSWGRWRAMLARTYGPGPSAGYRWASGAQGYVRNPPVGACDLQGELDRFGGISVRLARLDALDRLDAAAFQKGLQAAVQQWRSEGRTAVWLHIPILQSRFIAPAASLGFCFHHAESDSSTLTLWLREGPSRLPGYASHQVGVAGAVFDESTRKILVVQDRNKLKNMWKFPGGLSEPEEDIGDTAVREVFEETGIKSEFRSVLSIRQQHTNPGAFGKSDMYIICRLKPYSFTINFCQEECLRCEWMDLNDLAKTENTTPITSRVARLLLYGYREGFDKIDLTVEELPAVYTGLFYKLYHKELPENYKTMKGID
# UniProt P15531, sequence (P15531 whole entry, looked up): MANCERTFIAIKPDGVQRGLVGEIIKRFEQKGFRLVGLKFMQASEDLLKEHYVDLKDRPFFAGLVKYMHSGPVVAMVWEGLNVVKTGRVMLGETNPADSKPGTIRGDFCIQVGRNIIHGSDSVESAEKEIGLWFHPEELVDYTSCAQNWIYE
# UniProt P20585, sequence (P20585 whole entry, looked up): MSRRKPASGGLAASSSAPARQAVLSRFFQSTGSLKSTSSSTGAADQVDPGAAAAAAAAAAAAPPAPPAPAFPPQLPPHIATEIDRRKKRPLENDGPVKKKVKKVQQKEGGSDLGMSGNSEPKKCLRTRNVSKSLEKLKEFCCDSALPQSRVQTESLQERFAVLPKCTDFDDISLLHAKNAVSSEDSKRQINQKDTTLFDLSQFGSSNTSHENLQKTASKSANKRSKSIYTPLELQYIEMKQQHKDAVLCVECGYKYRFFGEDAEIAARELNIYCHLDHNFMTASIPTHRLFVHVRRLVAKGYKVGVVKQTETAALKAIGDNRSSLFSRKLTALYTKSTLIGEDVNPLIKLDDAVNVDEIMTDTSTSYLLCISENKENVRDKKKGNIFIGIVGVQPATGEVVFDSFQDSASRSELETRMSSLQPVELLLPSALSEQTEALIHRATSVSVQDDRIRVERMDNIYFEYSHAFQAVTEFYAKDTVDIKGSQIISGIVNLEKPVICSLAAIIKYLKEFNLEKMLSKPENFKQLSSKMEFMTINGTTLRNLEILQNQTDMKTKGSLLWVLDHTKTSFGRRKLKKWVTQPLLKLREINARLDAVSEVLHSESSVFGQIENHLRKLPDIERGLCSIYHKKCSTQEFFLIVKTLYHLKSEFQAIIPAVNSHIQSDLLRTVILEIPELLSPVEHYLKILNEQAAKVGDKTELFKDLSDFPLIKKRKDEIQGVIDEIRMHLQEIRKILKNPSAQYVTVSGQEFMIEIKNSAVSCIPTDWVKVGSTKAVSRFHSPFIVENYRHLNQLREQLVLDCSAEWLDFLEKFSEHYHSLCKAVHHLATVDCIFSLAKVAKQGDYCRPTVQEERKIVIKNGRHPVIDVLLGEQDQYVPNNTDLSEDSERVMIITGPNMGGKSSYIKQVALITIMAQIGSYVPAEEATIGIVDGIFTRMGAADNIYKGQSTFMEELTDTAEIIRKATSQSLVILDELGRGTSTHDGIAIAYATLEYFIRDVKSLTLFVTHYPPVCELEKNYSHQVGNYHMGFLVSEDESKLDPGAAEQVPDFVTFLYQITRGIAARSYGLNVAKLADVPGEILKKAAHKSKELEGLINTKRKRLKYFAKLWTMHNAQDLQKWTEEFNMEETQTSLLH
# UniProt Q96MF7, sequence (Q96MF7 whole entry, looked up): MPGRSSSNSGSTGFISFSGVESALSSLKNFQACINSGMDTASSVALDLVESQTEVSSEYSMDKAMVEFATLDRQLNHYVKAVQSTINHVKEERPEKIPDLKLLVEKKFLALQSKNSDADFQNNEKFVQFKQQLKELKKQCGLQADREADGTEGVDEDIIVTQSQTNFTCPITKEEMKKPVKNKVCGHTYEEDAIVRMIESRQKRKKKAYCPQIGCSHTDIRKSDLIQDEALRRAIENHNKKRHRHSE
Target,log2 fold change [1],log2 fold change (volasertib),log2 fold change [2],log2 fold change (epoxomicin),log2 fold change [3],log2 fold change [4],log2 fold change [5],log2 fold change (rosiglitazone),log2 fold change [6],log2 fold change [7],log2 fold change (saracatinib),log2 fold change (sotrastaurin),log2 fold change (alvocidib),log2 fold change (Tubastatin A),log2 fold change [8],log2 fold change (defactinib),log2 fold change (rucaparib),log2 fold change [9],log2 fold change (encorafenib),log2 fold change [10]
OSBP (UniProt P22059),0.056,0.377 (active),0.032,0.053,-0.101,-0.087,0.013,0.038,-0.064,0.061,-0.051,-0.147,-0.028,0.037,0.062,-0.066,-0.11,0.062,-0.006,-0.001
NT5DC1 (UniProt Q5TFE4),0.165,0.051,-0.026,0.045,0.015,-0.054,0.014,0.008,-0.037,-0.063,-0.012,0.026,-0.049,0,0.115,-0.004,-0.057,-0.058,-0.029,0.037
NARS2 (UniProt Q96I59),-0.021,-0.043,0.045,0.048,0.034,-0.055,0.001,0.026,-0.034,-0.182,-0.004,0.03,-0.039,-0.127,-0.056,0.001,-0.021,-0.006,0.008,-0.008
MYL12B (UniProt O14950),-0.053,-0.085,0.06,0.052,-0.06,-0.064,0.031,-0.025,-0.078,0.01,0.057,-0.012,-0.14,0.019,0.007,-0.036,0.009,-0.041,-0.012,-0.018
NME1 isoform 2 (UniProt P15531),0.061,0.046,0.03,-0.01,-0.087,-0.134,-0.028,0.024,-0.184,-0.039,-0.156,0.049,-0.103,-0.024,-0.087,-0.01,0.035,0.069,-0.032,0.041
NMT1 (UniProt P30419),0.028,-0.21,0.036,0.014,0.016,-0.028,-0.022,-0.073,0.007,-0.097,-0.046,0.019,0.001,-0.029,-0.003,0.015,-0.009,0.013,-0.002,0.024
MSH3 (UniProt P20585),-0.032,-0.179,-0.003,0.062,-0.072,-0.019,-0.028,0.019,-0.008,0.047,-0.013,-0.003,-0.015,0.045,-0.026,0.015,0.031,-0.011,0.069,-0.02
P4HA2 (UniProt O15460),0.08,-0.012,-0.006,-0.257,-0.038,0.138,-0.036,-0.126,0.112,0.118,0.002,-0.033,0.004,0.098,0.003,0.085,0.145,0.016,-0.019,0.001
NTMT1 (UniProt Q9BV86),-0.047,-0.004,0.051,0.092,0.005,-0.141,0.081,-0.022,-0.037,0.099,-0.048,0.055,-0.104,-0.071,-0.032,-0.081,0.169,0.184,0.06,-0.157
NSMCE2 (UniProt Q96MF7),0.072,-0.032,-0.003,-0.089,0.025,0.079,-0.007,0.119,0.059,0.397 (active),-0.019,-0.095,-0.004,0,0.031,-0.06,0.076,-0.076,-0.001,0.025
NUDT6 (UniProt P53370),0.177,0.041,-0.289,0.031,0.016,,-0.055,,-0.132,,0.063,,0.165,0.098,0.014,0.066,-0.38,-0.023,-0.024,-0.087
NAA11 (UniProt Q9BSU3),-0.013,-0.041,0.044,0.063,0.015,,-0.114,-0.053,0.001,,0.033,-0.247,-0.038,0.035,-0.078,-0.132,0.135,-0.133,0.022,0.034
OSBPL3 (UniProt Q9H4L5),0.136,0.621,-0.126,-0.37,-0.235,,0,,0.164,,-0.284,-0.414,0.234,0.219,0.312,0.127,0.518,0.122,0.006,-0.11
